TIM10 inh = growth inhibitors of isogenic TIM10 control yeast, primary screen, counter-screen for tim10-1 yeast inhibitor project, luminescence, uHTS; S. cerevisiae TIM10 strain growth, BacTiter-Glo luminescence, 24 h; inhibition, % at 10 µM; 330,000 compounds, 1.4% hits;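 active means inhibition of 40% or more at the single tested concentration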;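 further: wild-type TIM10 isogenic control strain grown at permissive 25 °C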
PfHsp90 yeast 2 = growth inhibition of PfHsp90-expressing yeast, primary screen, antimalarial PfHsp90 inhibitor project, S. cerevisiae, BacTiter-Glo luminescence, single point, set 2 | inhibition, % at 9.4 µM | 310,000 compounds, 0.32% hits | BacTiter-Glo ATP, 48 h; yeast lacking PDR1 and PDR3 efflux regulators;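 active means every replicate shows inhibition above about 80%, whatever the replicate mean, limit read from the data; inconclusive means mean inhibition reaches the set limit but some replicate falls short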;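 further: 0% = DMSO neutral controls and 100% = 20 µM radicicol positive controls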
tim23-1 inh = growth inhibitors of tim23-1 mutant yeast, primary screen, luminescence, uHTS; inhibition, % at 20 µM; 330,000 compounds, 1.3% hits; S. cerevisiae tim23-1 growth, BacTiter-Glo luminescence, 24 h;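 active means growth inhibition of the mutant yeast at or above 50%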;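 further: temperature-sensitive mutant grown at 25 °C; plate controls were DMSO-treated mutant yeast for no effect and medium wells lacking yeast for full effect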
tim10-1 inh = growth inhibitors of tim10-1 mutant yeast, primary screen, luminescence, uHTS | S. cerevisiae tim10-1 ts strain growth, BacTiter-Glo, 24 h | inhibition, % at 20 µM | 330,000 compounds, 2.2% hits;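 active means inhibition of at least 40%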;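 further: mutant grown at 25 °C; 0% = DMSO wells with yeast and 100% = wells holding no yeast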
SKKanGAS inh = S. pyogenes SKKanGAS growth inhibitors in kanamycin, primary screen, streptokinase expression inhibitor project, SKKanGAS strain, BacTiter-Glo luminescence | 6 h | 300,000 compounds, 1.3% hits | inhibition, % at 7.5 µM | AID 1662, 2009;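 active means mean replicate score, as percent of positive control median, at least 50; inconclusive means mean below 50 but one replicate at or above 50; inactive means mean and every replicate below 50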;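 further: strain carries kanamycin resistance gene driven by streptokinase promoter and grows in 40 µg/ml kanamycin; loss of luminescence reflects streptokinase promoter inhibition or plain growth inhibition; 0% = median of DMSO wells and 100% = positive control at its reference dose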
NALP1 inh = NALP1 inflammasome inhibitors in reconstituted yeast, colorimetric, S. cerevisiae, triplicate retest. S. cerevisiae NALP1/ASC/caspase-1 growth, X-gal OD620, 72 h. inhibition, % at 10 µM. 280,000 compounds, 0.61% hits. AID 2071, 2009; in the data active means inhibition mostly above about 24%, no sharp cut-off; inactive means mostly below about 32%
tim10-1 confirm = growth inhibitors of tim10-1 mutant yeast, confirmation, single concentration, luminescence, S. cerevisiae; S. cerevisiae tim10-1 ts strain growth, BacTiter-Glo, 24 h; 7,400 compounds, 56% hits; inhibition, % at 20 µM; shares compounds with tim10-1 inh;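 active means inhibition of yeast growth at or above a set limit in either of two repeat tests at 20 µM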;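 further: tim10-1 mutant grown at permissive 25 °C to find synthetic lethal compounds; 0% = DMSO yeast wells and 100% = medium wells without yeast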
tim10 confirm = growth inhibitors of wild-type TIM10 yeast, confirmation, counter-screen for tim10-1 synthetic lethality project, single concentration, luminescence, S. cerevisiae. shares compounds with TIM10 inh. S. cerevisiae tim10 strain growth, BacTiter-Glo luminescence, 24 h. inhibition, % at 10 µM. 4,600 compounds, 63% hits;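 active means inhibition of yeast growth at or above a set limit in either of two replicates at 10 µM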;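 further: this counterscreen used the strain with wild-type TIM10; 0% = yeast with DMSO and 100% = medium wells lacking yeast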
An asterisk follows results filed as active; ? = inconclusive; nt = not tested or not shown; ! = not active in a repeat. This is a sample that favours compounds with a hit; in the whole collection about 4.8% have one here.

SMILES | TIM10 inh | PfHsp90 yeast 2 | tim23-1 inh | tim10-1 inh | SKKanGAS inh | NALP1 inh | tim10-1 confirm | tim10 confirm
CC(=O)N(Cc1ccc(F)cc1)C1=C(NCCc2ccccc2)C(=O)c2ccccc2C1=O | 45* | -28 | 30 | 41* | 39 | 4 | 16 | 31*
CCCN(CCC)C(=S)NC(=O)c1ccc(Cl)cc1Cl | 40* | 19 | 42 | 54* | -11 | 3 | 28 | 37*
COc1ccc([C@H]2[C@H](C(=O)C(C)(C)C)N3N=Cc4ccccc4C3C23C(=O)OC(C)(C)OC3=O)cc1 (stereo not given in full) | 10 | 5 | 15 | 35 | 3 | 27 | nt | nt
O=C(O)CCCN1C(=O)/C(=C/C=C/c2ccco2)SC1=S | 8 | 0 | 12 | 6 | -6 | -5 | nt | nt
CC1=Nc2ccccc2/C1=C\c1nc(-c2ccccc2)oc1O | 45* | -20 | 26 | 42* | 28 | 1 | 34* | 35*
O=C1NC(=O)/C(=C\c2ccccc2OCc2ccccc2)S1 | 43* | 0 | 46 | 45* | ? | 4 | 33* | 29
CCOc1ccc(N(C(=O)c2cc3ccccc3oc2=O)C2C=CS(=O)(=O)C2)cc1 (stereo not given) | 7 | 2 | 16 | 13 | 2 | 6 | nt | nt
O=[N+]([O-])c1ccc(-c2c(-c3ccccc3)ncc3ccc(F)cc23)cc1 | 10 | nt | 26 | 11 | nt | nt | nt | nt
COc1ccc(C(=O)NCc2nnc(SCC(=O)Nc3cc(OC)ccc3OC)o2)cc1 | 7 | -8 | 7 | -6 | -3 | -3 | nt | nt
Cc1cccc(/C=C2\Oc3cc(OS(C)(=O)=O)ccc3C2=O)c1 | 43* | -10 | 46 | 47* | -1 | 36 | 37* | -22
CCc1c(C)c(C#N)c2nc3ccccc3n2c1NCC1CCCO1 (stereo not given) | 32 | nt | 39 | 30 | -5 | 6 | nt | nt
NC(=O)c1ccc(NC(=O)COC(=O)C2COc3ccccc3O2)cc1 (stereo not given) | -3 | 10 | -1 | -2 | nt | nt | nt | nt
OCCn1c(C(F)(F)F)nc2ccccc21 | 10 | 19 | 12 | -6 | 1 | 4 | nt | nt
Nc1c(C(=O)NCc2ccc3c(c2)OCO3)c2nc3ccccc3nc2n1CCCN1CCOCC1 | 4 | -14 | 8 | 44* | 8 | 16 | 29 | nt
C[C@H]1CC[C@H]2C(=O)N3[C@H](c4ccccc4Br)[C@@H](C)CC[C@H]3C(=O)N2[C@@H]1c1ccccc1Br | 44* | nt | 47 | 41* | 11 | 35 | 33* | 41*
Cc1oc(=O)c(NC(=O)c2cccc(Cl)c2)cc1C(=O)c1ccccc1 | 51* | nt | 48 | 62* | -5 | 5 | 62* | 43*
Cc1coc2c1C(=O)C(=O)c1c-2ccc2c1CCCC2(C)C | 44* | -76 | 47 | 48* | 42 | -13 | 38* | 37*
COC(=O)[C@]1(C)CCC[C@@]2(C)C3CC[C@@]4(C)C[C@]3(CCC21)CC(=O)N4 (stereo not given in full) | 6 | nt | 37 | 10 | nt | nt | nt | nt
COc1ccc(CNCCCC(=O)Nc2c(Cl)ccc(C)c2Cl)cc1OC | -9 | 1 | 5 | 9 | 6 | 11 | nt | nt
CCOC(=O)C1(C)NC(c2ccco2)C2C(=O)N(CC)C(=O)C21 (stereo not given) | 1 | -15 | 12 | 3 | 9 | -6 | nt | nt
COc1cc(OC)cc(-c2sc3ccc(OC)cc3c2C#CC2(N)CCCCC2)c1 | 45* | -2 | 12 | 44* | nt | nt | 18 | 26
COc1ccccc1Nc1nc(N)nc(CSC(=S)N2CCCCC2C)n1 (stereo not given) | 49* | 3 | 38 | 42* | 3 | 16 | 27 | -23
CC(=O)Nc1ccc(S(=O)(=O)NCC2CCC(C(=O)NCc3ccccc3)CC2)cc1 (stereo not given) | 5 | -7 | 3 | 5 | 5 | 1 | nt | nt
CCOc1c(OC(C)=O)ccc(/C=C2\N=C(SCC)SC2=O)c1[N+](=O)[O-] | 45* | 21 | 37 | 50* | -3 | 14 | 46* | 31*
CC1C/C(=C/c2ccncc2)C(=O)/C(=C/c2ccncc2)C1 (stereo not given) | 84* | 98* | -8 | 44* | 0 | 3 | 39* | 89*
SMILES | TIM10 inh | PfHsp90 yeast 2 | tim23-1 inh | tim10-1 inh | SKKanGAS inh | NALP1 inh | tim10-1 confirm | tim10 confirm
Cc1ccc2oc(C(=O)N(Cc3ccc(N(C)C)cc3)CC3CCCO3)c(C)c2c1 (stereo not given) | 1 | -4 | 37 | 40 | -2 | 6 | -11 | nt
C/C(=N\NC(=O)Cc1cccn1C)c1cccc2ccccc12 | 5 | -14 | 16 | 34 | 3 | 11 | nt | nt
CCn1c2c(c3cc(Br)ccc31)CCC/C2=N\O | 54* | -7 | 29 | 66* | 5 | 22 | 39* | 34*
Cc1ccc(C)c(C(=O)Nc2nc3ccccc3[nH]2)c1 | -10 | -30 | 12 | -17 | 7 | 8 | nt | nt
COCC(=O)Nc1ccc(OC)c(Cl)c1 | 5 | nt | -2 | 9 | -4 | -2 | nt | nt
Cc1cc(C)nc(N/N=C/c2ccc(Cl)cc2)n1 | 11 | -22 | -19 | -5 | -2 | -2 | nt | nt
Cc1ccn2c(=O)c(NC(=O)c3ccc(Br)o3)c(C)nc2c1 | 2 | nt | 9 | 13 | 47 | nt | nt | nt
O=C(Oc1cncc(Cl)c1)c1ccco1 | -12 | 4 | 9 | 22 | 4 | -7 | nt | nt
CC(C)N(Cc1ccccc1)C(=O)COC(=O)c1ccc2ncsc2c1 | -13 | 7 | 17 | 6 | nt | nt | nt | nt
Cc1ccc(COc2ccc(Br)cc2/C=N/O)cc1 | 46* | -15 | 34 | 51* | 17 | 17 | 26 | 1
COc1cccc(NC(=O)N2CCc3ccccc3C2)c1 | 7 | -1 | 18 | 11 | -2 | 14 | nt | nt
Cc1[nH]c(=O)c(C(=O)/C=C/c2ccccc2F)c2c1CCCC2 | 44* | 12 | 41 | 47* | -7 | 12 | 52* | 38*
C=C[C@]1(C)C[C@@H](OC(=O)CSCCN(CC)CC)[C@]2(C)C(C)CC[C@]3(CCC(=O)[C@H]32)[C@@H](C)[C@@H]1O (stereo not given in full) | 42*! | 21 | 34 | 46* | 104* | nt | 40*! | 38*
Cc1cccn2cc(-c3ccc(S(=O)(=O)N4CCCCC4)cc3)nc12 | 48* | 8 | 45 | 62* | -7 | 11 | 70* | 63*
Cn1c(/C=C/c2ccc([N+](=O)[O-])o2)nc2ccccc2c1=O | 77* | 98* | -3 | 77* | 48 | -55 | 58* | -20
OC(CNCC(c1ccc(Cl)cc1Cl)c1c[nH]c2ccccc12)c1ccccc1 (stereo not given) | 59* | nt | -2 | 54* | 80* | -2 | -16 | 61*
